# “And” between values parts separate entries of the source, which are not always exact repeats. Equal entries are not always repeated. Among all 290,000 compounds or so, about 3,000 (1%) were called active. Rule as the data show it: active = inhibition mostly above about 36% (no sharp cut-off); inactive = mostly below about 34%. The list comes from a sample in which actives are over-represented; it also holds similar structures and randomly drawn compounds. The source holds several records for some structures; these can differ, active in one and inactive in another.
# Test: inhibition of NOD1-driven NF-kB reporter – cell-based, luminescence, uHTS, primary screen (AID 1578);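 also: HEK-293T reporter cells stimulated with the NOD1 agonist gamma-tri-DAP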
# Conditions: NOD1-driven NF-kB luciferase reporter cells, at 4 µM, stronger effect = higher value
row,SMILES,inhibition
1,CCOC(=O)c1cnn(-c2nc(C)nc3sc4c(c23)CCC4)c1N,-33% (inactive)
2,COc1ccc(C(=O)N2CCC(C(=O)c3c(C)cc(C)cc3C)CC2)cc1,-8.8% (inactive)
3,Cc1cccc2c(=O)c(C(=O)NCCc3ccccc3)c[nH]c12,-28.3% (inactive)
4,CCOC(=O)CNC(=O)c1cc(-c2ccc3c(c2)OCCO3)oc1C,-24% (inactive)
5,CCOc1ccc2c(c1)C(C)=CC(C)(C)N2S(=O)(=O)c1ccc(C)cc1,-31.4% (inactive)
6,O=C1CSC(c2cn(-c3ccccc3)nc2-c2ccccc2)N1Cc1ccco1 (stereo not given),51.6% (active)
7,O=C(Nc1ccc(N2CCOCC2)cc1)C1CC(=O)N(c2ccccc2)C1 (stereo not given),-35.3% (inactive)
8,O=C(CN1C(=O)CC(c2ccccc2)Sc2ccccc21)NCC1CCCO1 (stereo not given),-33.1% (inactive)
9,Cc1cc(CNC(=O)Cn2cc([N+](=O)[O-])cn2)c2ccccc2n1,-28.9% (inactive)
10,OCCNc1ncnc2ccc(Br)cc12,46.1% (inactive)
11,COc1ccc(-c2nnc(SCC(=O)c3cc(C)n(Cc4cccs4)c3C)o2)cc1,-40.4% (inactive)
12,COc1ccc(CNc2cc(NCCCO)c([N+](=O)[O-])c3nonc23)cc1,48.5% (active)
13,CCC(CO)[n+]1c(C)cc(/C=C2\Sc3ccccc3N2Cc2ccccc2)cc1C (stereo not given),75.9% (active)
14,Fc1ccc(Nc2nnc(C(F)(F)F)s2)cc1,3.4% (inactive)
15,CCOC(=O)c1ccc(NC(=S)NCCc2ccccc2)cc1,0.7% (inactive)
16,COc1ccc(/C=C2\N=C(SC)N(C)C2=O)cc1,3.7% (inactive)
17,COCCCNC(=S)NNC(=O)Cn1nc(C)c(Br)c1C,0.3% (inactive)
18,Cc1ccc(-c2nc(C=Nc3ccccc3)c(O)o2)cc1,-33.7% (inactive)
19,Cn1c(=O)c2c(nc(SCC(=O)NCC3CCCO3)n2Cc2ccc(F)cc2)n(C)c1=O (stereo not given),-8.2% (inactive)
20,CCOc1ccc(-c2ccc(SCC)nn2)cc1,-47.8% (inactive)
21,CCCCCCn1ccc(=N)cc1,41.6% (inactive)
22,COc1ccc2cc(CCNC(=O)c3cccc([N+](=O)[O-])c3)c(=O)[nH]c2c1,45.6% (active)
23,Cc1cccn2cc(-c3cc4ccccc4oc3=O)nc12,-21.9% (inactive)
24,N=C1SC(CC(=O)Nc2ccc([N+](=O)[O-])cc2)C(=O)N1c1ccccc1 (stereo not given),-6.5% (inactive)

row,SMILES,inhibition
1,CCOC(=O)CSc1nc(N)c(C#N)cc1C#N,-40.2% (inactive)
2,N#Cc1c(Nc2ccccc2)sc(C(=O)c2ccc(F)cc2)c1N,5.2% (inactive)
3,O=C1C2C3C=CC(C3)C2C(=O)N1c1ccncc1 (stereo not given),29.4% (inactive)
4,CCOC(=O)Cc1cc(=O)n2[nH]cc(-c3cccc(Br)c3)c2n1,27.2% (inactive)
5,C=CCn1c(C)csc1=Nc1ccc(C(=O)O)cc1,-39.1% (inactive)
6,CCOC(=O)Cc1cnc(NC(=O)CSc2nc(C)c(CC)c(=O)[nH]2)s1,-29.1% (inactive)
7,CC1CN(c2nc3c(c(=O)n(C)c(=O)n3C)n2Cc2c(F)cccc2Cl)CC(C)O1 (stereo not given),-14.7% (inactive)
8,CCCCN(C)Cc1c(C)[nH]c2c(Cl)cccc2c1=O,-15% (inactive)
9,Cc1cnc(C(=O)Nc2ccc(N3CCOCC3)cc2)cn1,-18.5% (inactive)
10,CN(C)c1nc2n(c(=O)n1)CCS2,-11.7% (inactive)
11,COC(=O)C(Cc1ccccc1)NC(=O)CC(C)CC(=O)Nc1ccc(C)cc1 (stereo not given),-13.8% (inactive)
12,COc1cc(SC)ccc1C(=O)Nc1ncc(C)s1,82.7% (active)
13,CCc1ccc(C2CC(=O)Nc3c2c(=O)nc2c(C)cccn32)cc1 (stereo not given),-32.6% (inactive)
14,O=C(O)c1cc(-c2ccco2)nc2ccc(Br)cc12,75.3% (active) and -18.2% (inactive)
15,O=C(CSc1nc2ccccc2s1)NC1CCCC1,9.6% (inactive)
16,COc1ccc(Cn2c3nc4ccccc4nc3c3c(=O)n(Cc4ccco4)c(C)nc32)cc1,110% (active)
17,Cc1[nH]n(-c2ccccc2)c(=O)c1/C=N/NC(=O)c1ccccc1F,-9.2% (inactive)
18,COc1ccc(NC(C)=O)cc1S(=O)(=O)NC(Cc1ccccc1)C(=O)O (stereo not given),-2.4% (inactive)
19,COc1ccc(/C=N/c2nc3ccccc3n2C)cc1OC,-12.1% (inactive)
20,O=C(O)c1ccc(N2CCCCS2(=O)=O)cc1,-12.1% (inactive)
21,CCOC(=O)CN1C(=O)S/C(=C/c2ccc(O)c([N+](=O)[O-])c2)C1=O,-4.5% (inactive)
22,Cc1ccc2nc(NC(=O)c3ccc(OCC4CCCO4)cc3)sc2c1 (stereo not given),3.2% (inactive)
23,COc1ccc(C2N3CC4(C)CN2CC(C)(C3)C4=O)cc1OC (stereo not given),-7.8% (inactive)
24,CC(=O)c1cc2c(cc1NC(=O)CCn1cccc1)OCO2,5% (inactive)

row,SMILES,inhibition
1,Cc1ccc2nc(NC(=O)c3ccc(-c4nc5ccccc5s4)s3)sc2c1,-74.1% (inactive)
2,CC(=O)Nc1ccc(C2=NN(c3ccccc3)C(c3cccs3)C2)cc1 (stereo not given),-0.7% (inactive)
3,CCOC(=O)C1CCCN(Cc2cn[nH]c2-c2ccc(F)cc2F)C1 (stereo not given),-31.8% (inactive)
4,CCC(=O)Nc1cccc(-c2cnc3ccccc3n2)c1,-54.6% (inactive)
5,CCOc1ccc2nc(SCC(=O)Nc3ccc4c(c3)OCO4)sc2c1,67.3% (active)
6,O=C(COC(=O)CSCC(=O)N1CCCCC1)Nc1ccc(Cl)cc1,0% (inactive)
7,O=C(Cn1c(=O)oc2cc(S(=O)(=O)N3CCCC3)ccc21)Nc1cccc(C(F)(F)F)c1,58% (active)
8,COC(=O)C1=C(C)Nc2c(c(=O)n(C)c(=O)n2C)C1c1ccncc1 (stereo not given),68.6% (active)
9,CCc1ccc(C(=O)/C=C/Nc2ccc(S(=O)(=O)Nc3cnc4ccccc4n3)cc2)cc1,4% (inactive)
10,COc1cc(/C=C2/SC(=O)NC2=O)ccc1OCc1ccccc1,-38.4% (inactive)
11,O=C(N/N=C/c1ccc(O)cc1O)c1ccc(NC(=O)C2CCCCC2)cc1,-73.3% (inactive)
12,N/N=c1\sc2ccccc2n1-c1ccccc1,2.6% (inactive)
13,Cc1cccc(N(C(=O)CNC(=O)c2ccco2)C(C(=O)NC2CCCC2)c2ccncc2)c1 (stereo not given),-12.6% (inactive)
14,O=C(CSc1nnc(-c2ccccc2)n1-c1ccccc1)c1cccs1,-1.9% (inactive)
15,O=C(NCc1ccco1)C12CN(Cc3ccccc3)CC1C(c1ccc([N+](=O)[O-])cc1)=NO2 (stereo not given),10.3% (inactive)
16,O=C(NC(=S)Nc1ccc2[nH]c(=O)[nH]c2c1)c1ccccc1Cl,-31.2% (inactive)
17,CCn1cc(CN2CCC(C(=O)Nc3cccc(-c4cscn4)c3)CC2)cn1,-27.3% (inactive)
18,CCN1/C(=C/C(C)=O)Sc2ccc(OC)cc21,53% (active)
19,Cc1cc(NC(=O)CCCS(=O)(=O)c2nc(-c3cccs3)cc(C(F)(F)F)n2)no1,91% (active)
20,CC(=O)NCC(=O)OC(C)C(=O)Nc1ccc(C(C)=O)cc1 (stereo not given),-17.4% (inactive)
21,CC(=O)c1c(C)[nH]c(C(=O)OCC(=O)Nc2ccc([N+](=O)[O-])cc2Cl)c1C,-9% (inactive)
22,CCOP(=O)(OCC)C(NC(=O)Nc1ccccc1)c1ccccc1 (stereo not given),-11.6% (inactive)
23,Oc1ccc(-c2cn3ccccc3n2)cc1O,1.7% (inactive)
24,Fc1ccccc1NC(=S)NCCc1ccc(Cl)cc1,-79.8% (inactive)

row,SMILES,inhibition
1,CCC(=O)NC(C)C(c1cccs1)N1CCN(Cc2ccccc2)CC1 (stereo not given),-18.4% (inactive)
2,CCNc1nc(NC(C)C)nc(Oc2ccc(/C=N/O)cc2)n1,-10.5% (inactive)
3,CCc1ccc(NC(=O)CSc2nnc(-c3n[nH]c4ccccc34)n2-c2ccccc2)cc1,6% (inactive)
4,Cc1nn2c(SCC(=O)c3cccs3)cc(C(C)(C)C)nc2c1-c1ccccc1,5.2% (inactive)
5,O=C(/C=C/c1ccccc1Cl)NCCc1ccc(F)cc1,-61.3% (inactive)
6,CCOC(=O)c1cnc2ccc(OCC)cc2c1NCCN1CCOCC1,-21.5% (inactive)
7,Cn1ccs/c1=N\C(=O)Nc1cccc(C(F)(F)F)c1,-21.9% (inactive)
8,Cc1oc2ccc(O)c(CN3CCOCC3)c2c1C(=O)c1ccc(Cl)cc1,27.5% (inactive)
9,Cc1cccc(CS(=O)(=O)c2ncc(Cl)c(C(=O)NCc3ccccc3)n2)c1,34.5% (inactive)
10,COc1cccc(N2CCN(C(C)C(=O)NC34CC5CC(CC(C5)C3)C4)CC2)c1 (stereo not given),-31.5% (inactive)
11,CC(=O)Nc1cccc(Cl)c1C(=O)O,-21.4% (inactive)
12,O=C(O)CCCC(=O)Nc1ccc(Oc2ncnc3cc(Cl)ccc23)nc1,-10.7% (inactive)
13,CC1=NCCN1S(=O)(=O)c1cc([N+](=O)[O-])ccc1Cl,-40.2% (inactive)
14,CC1Sc2ccc(Cl)cc2-c2nc(N)ncc21 (stereo not given),50.5% (active)
15,NNc1nc(-c2ccccc2)cc(-c2ccccc2O)n1,3.5% (inactive)
16,COCCCn1c(SCc2ccc(OC)cc2)nc2cc(OC)c(OC)cc2c1=N,-11.5% (inactive)
17,CC(C)C(=O)OC/C(O)=C(\C#N)c1nc2ccccc2[nH]1,0.8% (inactive)
18,CCOc1ccccc1NC(=O)CSc1nc2c(c(=O)n1C)SC(C)C2 (stereo not given),-16.7% (inactive)
19,COc1cc(NC(=O)/C=C/c2ccccc2[N+](=O)[O-])cc(OC)c1,-36.1% (inactive)
20,O=C(CCl)Nc1ccc(N2CCCCCC2)cc1,65.3% (active)
21,O=C(O)CSc1nc(-c2ccccc2)cc(=O)[nH]1,-22.9% (inactive)
22,COc1ccc(C(=O)N2CCCC(C(=O)N3CCN(c4ccccc4)CC3)C2)cc1 (stereo not given),2.5% (inactive)
23,CN1CCN(C(=O)N2CCNC2=O)CC1,-22% (inactive)
